# According to PubChem BioAssay:
# The source made the active and inactive calls.
# Experiments:
# [1] = E. coli DRC41 culture turbidity changes, primary screen, E. coli filamentation inducer project, strain DRC41, OD650, 48 h (AID 1152);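 note: E. coli MC1000 strain DRC41 lacking acrAB efflux pump and sulA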; details: E. coli DRC41 (acrAB sulA), higher = more signal, called active from +8 up or from −8 down
# [2] = small-molecule binders of probe aLefty1, primary screen, biochemical, small-molecule microarray, 635/667 nm fluorescence (AID 1153); details: higher = more signal;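 note: score merges spot fluorescence with signal-to-noise ratio from the scanned slide images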
# [3] = PSAC antagonists in infected red cells, primary screen, cell-based, P. falciparum Indochina, OD700, 1 h (AID 1154); details: P. falciparum Indochina infected RBC osmotic lysis, higher = more signal, called active from +8 up or from −8 down
# [4] = PSAC antagonists in infected red cells, primary screen, cell-based, P. falciparum Indochina, OD700, 2 h (AID 1155);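 note: lysis reports solute entry through the parasite surface anion channel PSAC; channel blockers reduce lysis of infected cells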; details: P. falciparum Indochina infected erythrocytes, osmotic lysis OD700; higher = more signal, called active from +8 up or from −8 down
# [5] = osmotic lysis modulators in infected erythrocytes, primary screen, PSAC antagonist project, cell-based, P. falciparum Indochina, OD700, 3 h (AID 1156); details: higher = more signal, called active from +8 up or from −8 down
# [6] = PSAC antagonists in infected red cells, primary screen, cell-based, P. falciparum Indochina, OD700, 18 h (AID 1157); details: P. falciparum Indochina infected erythrocytes, osmotic lysis OD700, 18 h; higher = more signal, called active from +8 up or from −8 down
# [7] = modulators of S6 phosphorylation in cells, primary screen, cell-based, A549, cytoblot, luminescence, serum-stimulated (AID 1158); details: A549 phospho-S6 cytoblot, 5 h, higher = more signal;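 note: serum-stimulated A549 lung adenocarcinoma cells; signal is phosphorylated S6 detected by cytoblot immunostaining with HRP secondary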
# [8] = target: NADPH oxidase 2 (Homo sapiens) (UniProt P04839); experiment: NOX2-dependent H2O2 signal modulators, primary screen, NOX inhibitor project, cell-based, HEK293-NOX2, PMA-stimulated, Amplex Red fluorescence (AID 1159); details: 45 min, higher = more signal, called active from +8 up or from −8 down; note: test concentration not given here
# NADPH oxidase 2 (Homo sapiens), sequence (P04839 whole entry, looked up): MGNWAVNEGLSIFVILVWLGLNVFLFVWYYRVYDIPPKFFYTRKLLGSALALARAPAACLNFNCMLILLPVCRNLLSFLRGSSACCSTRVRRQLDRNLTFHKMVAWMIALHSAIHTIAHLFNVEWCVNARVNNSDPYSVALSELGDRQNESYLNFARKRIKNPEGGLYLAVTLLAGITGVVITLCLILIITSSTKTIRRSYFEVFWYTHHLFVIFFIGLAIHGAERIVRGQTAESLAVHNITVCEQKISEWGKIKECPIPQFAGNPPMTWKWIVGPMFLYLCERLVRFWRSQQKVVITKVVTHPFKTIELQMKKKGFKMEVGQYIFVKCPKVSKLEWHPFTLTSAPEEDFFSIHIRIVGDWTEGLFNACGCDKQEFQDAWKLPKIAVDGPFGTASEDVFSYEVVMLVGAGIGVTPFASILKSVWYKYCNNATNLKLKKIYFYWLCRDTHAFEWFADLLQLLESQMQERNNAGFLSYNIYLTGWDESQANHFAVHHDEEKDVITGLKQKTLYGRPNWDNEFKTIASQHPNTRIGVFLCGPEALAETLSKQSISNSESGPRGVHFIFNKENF
# [9] = target: NADPH oxidase 4 (Homo sapiens) (UniProt Q9NPH5); experiment: NOX4-dependent H2O2 signal modulators, primary screen, NOX inhibitor project, cell-based, HEK293-NOX4, tetracycline-induced, Amplex Red fluorescence (AID 1160); details: 45 min, higher = more signal, called active from +8 up or from −8 down
# NADPH oxidase 4 (Homo sapiens), sequence (Q9NPH5 whole entry, looked up): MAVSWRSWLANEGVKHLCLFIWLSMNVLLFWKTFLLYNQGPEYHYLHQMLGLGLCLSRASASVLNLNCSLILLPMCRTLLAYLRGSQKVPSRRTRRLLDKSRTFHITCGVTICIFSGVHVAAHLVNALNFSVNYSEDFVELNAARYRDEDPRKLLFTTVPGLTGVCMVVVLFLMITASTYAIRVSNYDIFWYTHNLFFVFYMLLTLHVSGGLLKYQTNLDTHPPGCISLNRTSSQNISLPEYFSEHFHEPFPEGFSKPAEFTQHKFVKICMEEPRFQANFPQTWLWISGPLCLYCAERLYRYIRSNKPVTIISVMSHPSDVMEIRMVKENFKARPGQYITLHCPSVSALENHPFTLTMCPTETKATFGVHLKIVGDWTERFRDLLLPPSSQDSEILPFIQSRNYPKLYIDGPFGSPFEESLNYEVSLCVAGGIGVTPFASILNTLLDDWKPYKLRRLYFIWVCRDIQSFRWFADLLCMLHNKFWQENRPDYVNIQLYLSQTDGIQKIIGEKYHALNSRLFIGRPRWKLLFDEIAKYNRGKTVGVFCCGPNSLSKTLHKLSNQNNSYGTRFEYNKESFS
# [10] = target: NADPH oxidase 5 (Homo sapiens) (UniProt Q96PH1); experiment: NOX5-dependent H2O2 signal modulators, primary screen, NOX inhibitor project, cell-based, HEK293-NOX5, Amplex Red fluorescence (AID 1161); details: HEK293-NOX5, ionomycin, 45 min, higher = more signal
# NADPH oxidase 5 (Homo sapiens), sequence (Q96PH1 whole entry, looked up): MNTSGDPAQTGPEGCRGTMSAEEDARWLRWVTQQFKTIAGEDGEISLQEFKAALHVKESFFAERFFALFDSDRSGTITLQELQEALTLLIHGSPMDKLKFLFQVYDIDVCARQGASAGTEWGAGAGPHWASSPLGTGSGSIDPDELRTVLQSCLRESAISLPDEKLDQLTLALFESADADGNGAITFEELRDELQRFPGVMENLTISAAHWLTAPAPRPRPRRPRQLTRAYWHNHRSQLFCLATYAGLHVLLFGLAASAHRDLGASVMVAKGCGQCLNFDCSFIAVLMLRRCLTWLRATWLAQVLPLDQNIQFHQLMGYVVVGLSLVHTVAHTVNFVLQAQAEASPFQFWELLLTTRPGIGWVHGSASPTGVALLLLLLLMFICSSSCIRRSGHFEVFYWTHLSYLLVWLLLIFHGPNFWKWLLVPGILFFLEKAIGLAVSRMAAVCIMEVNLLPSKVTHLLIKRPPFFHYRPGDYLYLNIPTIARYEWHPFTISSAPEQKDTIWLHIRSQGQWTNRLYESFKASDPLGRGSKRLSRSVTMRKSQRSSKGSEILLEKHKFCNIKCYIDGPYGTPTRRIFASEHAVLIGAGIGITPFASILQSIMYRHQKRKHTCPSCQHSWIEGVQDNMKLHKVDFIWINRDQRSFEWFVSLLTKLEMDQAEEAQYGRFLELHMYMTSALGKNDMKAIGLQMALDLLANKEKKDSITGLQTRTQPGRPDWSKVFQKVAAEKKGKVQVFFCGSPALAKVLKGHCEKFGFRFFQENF
# [11] = A549 cell viability effects, profiling panel, calcein-AM fluorescence, 48 h, basal (AID 1162); details: higher = more signal; note: test concentration not given here
# [12] = adipocyte viability effects, profiling panel, cell-based, 3T3-L1 adipocytes, calcein-AM fluorescence, 48 h, basal (AID 1163); details: 3T3-L1 adipocytes viability, higher = more signal; note: test concentration not given here
# [13] = HepG2 cell viability effects, profiling panel, calcein-AM fluorescence, 48 h, basal (AID 1164); details: higher = more signal; note: test concentration not given here
# [14] = MM1S cell viability effects, profiling panel, calcein-AM fluorescence, 48 h, basal (AID 1165); details: higher = more signal;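 note: viability of MM1S multiple myeloma cells under basal unstimulated conditions; test concentration not given here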
# [15] = basal RPMI8226 viability, no added stimulus, profiling panel, cell-based, calcein-AM fluorescence, 48 h, PK04 Diversity Set (AID 1166); details: RPMI8226 myeloma viability, higher = more signal;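 note: cells grown under basal conditions without added stimulus; test concentration not given here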
# [16] = basal HepG2 mitochondrial membrane potential changes, profiling panel, cell-based, JC-1 fluorescence, 24 h, 100 nL compound (AID 1167); details: higher = more signal; note: test concentration not given here
# [17] = basal 3T3-L1 adipocyte mitochondrial potential changes, profiling panel, cell-based, JC-1 fluorescence, 3T3-L1 adipocytes, 24 h, 100 nL compound (AID 1168); details: JC-1 mitochondrial fluorescence, higher = more signal, called active from +8 up or from −8 down; note: test concentration not given here
# [18] = basal RPMI8226 mitochondrial membrane potential changes, profiling panel, cell-based, JC-1 fluorescence, 24 h, 100 nL compound (AID 1169); details: RPMI8226 myeloma, JC-1 mitochondrial potential fluorescence, higher = more signal; note: test concentration not given here
# [19] = basal MM1S mitochondrial membrane potential changes, profiling panel, cell-based, JC-1 fluorescence, 24 h, 100 nL compound (AID 1170); details: higher = more signal; note: test concentration not given here
# [20] = A549 lung cancer cell viability effects, profiling panel, resazurin fluorescence, 24 h, PK04 Diversity Set (AID 1171); details: higher = more signal, called active from +8 up or from −8 down; note: test concentration not given here
Structure (SMILES),z-score [1],composite z-score [2],z-score [3],z-score [4],z-score [5],z-score [6],z-score [7],z-score [8],z-score [9],z-score [10],z-score [11],z-score [12],z-score [13],z-score [14],z-score [15],z-score [16],z-score [17],z-score [18],z-score [19],z-score [20]
NCCCCCNC(=O)[C@@H]1C[C@@H]2C(=O)N[C@@H](CCCCN)C(=O)N2[C@@H]1c1cccc(OCCO)c1,1.17 (inactive),-0.432,0.539 (inactive),0.0681 (inactive),1.24 (inactive),0.0802 (inactive),-0.157,0.141 (inactive),0.557 (inactive),0.582,0.338,0.337,0.68,0.89,0.269,0.0184,1.37 (inactive),-0.698,-0.362,0.714 (inactive)
COCCOC(=O)N1C(=O)[C@@]2(c3cc(C#CCC(C(=O)OC)C(=O)OC)ccc31)[C@H](c1ccc(OCCO)cc1)N1[C@H](c3ccccc3)[C@H](c3ccccc3)OC(=O)[C@H]1[C@@H]2C(=O)N1CCN(c2ncccn2)CC1,1.89 (inactive),0.297,6.55 (inactive),1.35 (inactive),0.14 (inactive),-0.0311 (inactive),1.72,-0.105 (inactive),-1.13 (inactive),-4.4,-0.828,1.2,-0.709,-0.0585,-1.07,-0.49,0.436 (inactive),-0.262,-1.53,1.83 (inactive)
O=C1O[C@@H](c2ccccc2)[C@@H](c2ccccc2)N2[C@@H](c3ccccc3OCCO)[C@]3(C(=O)Nc4ccccc43)[C@@H](C(=O)NC[C@H](O)c3ccccc3)[C@H]12,-0.275 (inactive),0.0112,5.03 (inactive),2.2 (inactive),-0.526 (inactive),1.87 (inactive),-0.589,1.43 (inactive),0.303 (inactive),1.56,-1.53,0.0155,-3.94,-3.32,-4.54,-1.64,0.305 (inactive),-1.22,-2.09,-1.99 (inactive)
CC=CC(O)C1C=CC2C(=O)N(C)C(=O)C2N1Nc1ccc([N+](=O)[O-])cc1[N+](=O)[O-] (stereo not given),-1.33 (inactive),-0.094,1.67 (inactive),0.917 (inactive),0.566 (inactive),1.1 (inactive),-0.711,-0.379 (inactive),-1.05 (inactive),-1.09,-0.481,-0.682,0.275,-1.73,-0.485,-0.744,-0.453 (inactive),0.0263,-0.635,-0.574 (inactive)
O=C1OCCC=C[C@H]2OC34C=CCN(c5ccc(Cl)cc5)C(=O)[C@H]3N(CCCCCO)C(=O)[C@@H]4C12 (stereo not given in full),1.81 (inactive),0.211,2.21 (inactive),0.355 (inactive),1.63 (inactive),0.795 (inactive),0.0411,1.69 (inactive),0.747 (inactive),2.35,0.657,0.0279,1.11,1.54,-0.579,0.989,1.14 (inactive),0.211,0.0628,1.03 (inactive)
O=C(O)[C@]1(Cc2ccccc2)N=C(c2ccc(OCCCO)cc2)O[C@@H]1c1ccccc1,0.585 (inactive),0.104,5.03 (inactive),-0.125 (inactive),-1.2 (inactive),0.0743 (inactive),-0.174,0.26 (inactive),0.674 (inactive),0.914,1.07,-1.44,0.493,0.427,0.261,-0.121,0.766 (inactive),-0.833,-0.38,0.455 (inactive)
C=CCN1C(=O)[C@@]2(O[C@@H](CCO)[C@H]([Si](C)(C)c3ccc(OC)cc3)[C@H]2C)c2cc(N3C(=O)c4ccccc4Oc4ccccc43)ccc21,1.88 (inactive),-0.147,24.4 (active),8.39 (active),0.332 (inactive),2.07 (inactive),0.502,-0.946 (inactive),0.757 (inactive),-0.54,-3.02,-0.428,-4.76,-2.94,-4.12,-2.97,1.07 (inactive),-1.1,-2.33,-4.55 (inactive)
COc1ccccc1CN1C(=O)c2ccccc2[C@@H](C(=O)NC(C)C)[C@@H]1c1ccc(CO)cc1,0.671 (inactive),0.211,1.18 (inactive),0.525 (inactive),0.797 (inactive),0.376 (inactive),0.0984,0.372 (inactive),1.44 (inactive),0.976,1.66,0.611,1.95,0.472,0.717,1.63,-0.41 (inactive),0.652,-0.365,2.35 (inactive)
CN1C(=O)C2C=CC(C(O)Cc3ccccc3)N(N(c3ccccc3)c3ccccc3)C2C1=O (stereo not given),-1.29 (inactive),0.137,1.15 (inactive),1.09 (inactive),0.449 (inactive),0.679 (inactive),-1.07,-0.0622 (inactive),-0.198 (inactive),0.158,1.02,-1.5,1.35,-0.64,0.0338,1.37,-0.833 (inactive),0.257,-0.871,-0.69 (inactive)
